# According to PubChem BioAssay (NCI):
# The panel holds about 83,000 compounds, 20% with a hit somewhere; the sample as a whole holds those more often.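 48-hour exposure, single concentration, 96-well plates; percent growth endpoint where 0 means no net growth. Active: below 10.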 Unmarked numbers belong to inactive results. Activity calls are given as the source filed them.
# How the values were obtained:
# Assay in all cases: NCI-60 one-dose screen, 48 h (100 = growth as untreated, 0 = no growth, -100 = all killed)
# Conditions in all cases: 10 µM unless noted
# [1] = system: NCI-H23 lung
# [2] = system: NCI-H226 lung
# [3] = system: NCI-H322M lung
# [4] = system: HOP-62 NSCLC
# [5] = system: NCI-H460 lung
# [6] = system: HOP-92 NSCLC
# [7] = system: NCI-H522 lung
# [8] = system: A549/ATCC NSCLC
# [9] = system: 786-0 renal
# [10] = system: COLO 205 colon
# [11] = system: DU-145 prostate
# [12] = system: K-562 leukemia
# [13] = system: MALME-3M melanoma
# [14] = system: MDA-MB-231 breast
# [15] = system: RXF 393 renal
# [16] = system: SF-268 CNS
# [17] = system: SF-295 CNS
# [18] = system: SF-539 CNS
# [19] = system: UACC-257 melanoma
# [20] = system: M14 melanoma
Compound,growth [1],growth [2],growth [3],growth [4],growth [5],growth [6],growth [7],growth [8],growth [9],growth [10],growth [11],growth [12],growth [13],growth [14],growth [15],growth [16],growth [17],growth [18],growth [19],growth [20]
[2H]c1nc(Nc2ncc3cc(C(=O)N(C)C)n(C4CCCC4)c3n2)c([2H])c([2H])c1N1C([2H])([2H])C([2H])([2H])NC([2H])([2H])C1([2H])[2H],67.1%,74.6%,71.5%,52.3%,59.1%,65.8%,61.8%,45%,52.9%,28.1%,88.4%,53.2%,62.4%,51%,62.9%,75.3%,72.1%,71.5%,60%,70.7%
CC(=O)O[C@@H]1C[C@]2(C)[C@H]3[C@H](O)C[C@@H]4C5=CC(C)(C)CC[C@]5(C)CC[C@@]4(C)[C@]3(C)CC[C@H]2C(C)(C)[C@H]1O,95.7%,99.4%,118%,101%,102%,115%,103%,94%,99.3%,117%,107%,108%,107%,113%,111%,101%,104%,102%,110%,99.3%
COc1cc2nc3c(=O)n(CCN(C)C)cnn3c(=O)c2cc1OC,95.9%,103%,95.2%,101%,105%,100%,89%,105%,105%,102%,108%,125%,99.4%,116%,108%,101%,99.5%,97.7%,107%,95.5%
COc1cc(NC(=O)Nc2cnc(Nc3ccc(N4CCOCC4)cc3)nc2Oc2ccc(C(F)(F)F)cc2)cc(OC)c1,105%,97.7%,106%,95.5%,105%,99%,95.9%,103%,109%,127%,118%,95.3%,118%,96.7%,110%,101%,111%,103%,101%,107%
COc1ccc(Sc2[nH]c(C(C)=O)c3ccccc23)cc1,82.6%,69.8%,76.7%,83.7%,20.4%,65.8%,-7.2% (active),23%,92.2%,-31.2% (active),89.4%,11.9%,74%,83.3%,69.1%,73.2%,93.4%,72.2%,84.1%,62.3%
CCC[S@](=O)c1ccc2nc(NC(=O)OC)[nH]c2c1,98.2%,89.9%,98.6%,84.6%,99.8%,96.5%,70.7%,75.6%,94.2%,100%,106%,92.3%,104%,96.4%,115%,102%,99.9%,96.6%,69.3%,98.9%
COc1cc([C@H](C)c2ccc3ccccc3c2)cc(OC)c1OC,30.1%,68.2%,55.9%,36.7%,8.84% (active),66.3%,10.1%,24.6%,39.6%,-3.69% (active),17.6%,8.51% (active),64%,33.8%,-10.5% (active),55.3%,13.5%,-19.3% (active),51.4%,17.5%
OCCNc1nc(NCCO)nc(Nc2ccc(C3=NN(c4ccc(Cl)cc4)C(c4ccc(Cl)cc4)C3)cc2)n1 (stereo not given),70.4%,104%,50.7%,47.2%,36.2%,81.9%,63.9%,50.9%,16.7%,65.5%,51.9%,13.3%,70.1%,63.7%,-26.1% (active),53%,12.2%,36.6%,72.9%,63.9%
COc1cc(C(=O)Nc2cc(O)c(C/C=C(\C)CCC=C(C)C)c(O)c2)cc2c1O[C@]1(C)CC[C@@H](O)C(C)(C)[C@H]1C2,27.8%,40.5%,48.2%,8.47% (active),12.4%,-2.91% (active),18.8%,11.9%,-6.12% (active),-22.2% (active),27%,-31.5% (active),-5.78% (active),-36.5% (active),-40.3% (active),24.8%,-36.2% (active),-41.7% (active),24%,-0.604% (active)
c1ccc(-c2n(Cc3ccc4ccccc4n3)cc[n+]2Cc2ccc3ccccc3c2)cc1,2.93% (active),9.5% (active),23.6%,16.5%,6.08% (active),-32.4% (active),2.04% (active),45.3%,26.2%,-77.5% (active),28.2%,5.02% (active),-20% (active),-6.39% (active),-8.14% (active),20.5%,-7.2% (active),11.5%,-27.1% (active),-24.8% (active)
O=C1CC23OC(C(O)c4ccccc4N12)C1C(c2ccccc2)=NOC13 (stereo not given),66.7%,82%,79.7%,68.5%,76.5%,43.3%,40.8%,82.9%,37.2%,50.6%,81.9%,16.1%,49.8%,52.9%,71.5%,64.1%,42.3%,50%,89.2%,16.1%
COc1cc(C2CC(c3ccc(Nc4nc(NCCO)nc(NCCO)n4)cc3)=NN2c2cc(Cl)cc(Cl)c2)cc(OC)c1OC (stereo not given),4.73% (active),106%,11.9%,14.4%,-24.5% (active),89.9%,25.1%,0.449% (active),-17.5% (active),35%,12.8%,2.02% (active),-66.3% (active),-19.2% (active),-42.5% (active),-33.3% (active),6.18% (active),-61.3% (active),13.2%,-14.3% (active)
Cc1c(C(=O)Nc2nc3ccccc3[nH]2)cnn1-c1ccccn1,101%,104%,111%,107%,103%,135%,76.2%,86.3%,107%,126%,112%,93.5%,106%,109%,105%,107%,102%,98.9%,82.4%,111%
O=C(Nc1ccccc1)NS(=O)(=O)c1c[nH]c(=S)[nH]c1=O,92.3%,105%,104%,72.4%,106%,115%,60.7%,80.7%,95.7%,96.5%,105%,103%,100%,105%,127%,97.1%,97.8%,99.8%,92.5%,104%
CCOC(=O)c1c(C)nc2c(c1N)CC(=O)N2CCc1ccccc1,53.2%,42.1%,59.3%,5.73% (active),6.52% (active),25.3%,-6.01% (active),23%,8.72% (active),10.7%,9.55% (active),11.7%,49.1%,31.8%,27.1%,24%,15.6%,13.7%,56.6%,18%
